# HCV inhibitor = qHTS Assay for Inhibitors of Hepatitis C Virus (HCV); Huh7.5.1 HCVcc-Cre infection, luciferase reporter, 44 h; Potency, µM (highest dose often 41.8 µM), without a hit: top-dose activity change, negative = inhibition, most hits filed as inhibitors; 3.4% of 340,000 active; AID 651820, 2012; note: potency is the fitted concentration of half-maximal effect
#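 Antiviral activity was scored by luciferase reporter output from cells infected with HCVcc-Cre (~0.5 moi) in presence of compound, 44 h infection period, cells seeded 1,000/well 4 h prior.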
# FMDV inh = High Throughput Screening for Foot and Mouth Disease Virus Antivirals; Potency, µM (doses to about 57.9 µM), inactives show at the highest dose activity change, negative = inhibition, most hits filed as inhibitors; 1.2% of 410,000 active; FMDV antiviral cell-based qHTS; calls by dose curve; tested in HEK293T cells; note: read-out not given here; potency is the fitted concentration of half-maximal effect; nearly all actives have a fitted effect of over 45% in size
# LASV entry inh = qHTS for Inhibitors of binding or entry into cells for Lassa Virus. Lassa virus pseudotype entry inhibition, cell reporter. Potency, µM (series often up to 37.9 µM), for inactives: at the top dose activity change, negative = inhibition, usual class: inhibitors. 1.2% of 300,000 active. AID 540256, 2011; calls by dose curve; tested in HEK293 cells; note: potency is the fitted concentration of half-maximal effect; nearly all actives have a fitted effect of over 50% in size
# HCMV antiviral = qHTS Assay for inhibitors of the human cytomegalovirus (HCMV) | 4.5% of 410,000 active | activity change, negative = inhibition, % at 57.5 µM | HFF cells, HCMV-luciferase reporter, 72 h; hits give low values; in the data active = activity change below about -60%; inconclusive = no clear call, values can overlap the other calls; inactive = above about -39%
#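 Luciferase read-out from HCMV-luciferase-infected HFFs (MOI 1 PFU/cell) 72 h post infection at 37C; compounds added after 16 h cell attachment; activity normalized between buffer-only basal and Salinomycin (10uM) inhibitor controls.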
# Marburg entry inh = qHTS for inhibitors of binding or entry into cells for Marburg Virus; 1.8% of 300,000 active; Potency, µM (titrated, usually from 37.8 µM), for inactives: at the top dose activity change, negative = inhibition, hits mostly inhibitors; AID 540276, 2011; Marburg virus pseudotyped entry inhibition, cell reporter; calls by dose curve; tested in HEK293 cells; note: potency is the fitted concentration of half-maximal effect
# FBPA Giardia inh = qHTS Assay for Inhibitors of Fructose-1,6-bisphosphate Aldolase from Giardia Lamblia | A8B2U2 | Potency, µM (highest dose often 59.6 µM), inactives show at the highest dose activity, negative = inhibition, hits mostly inhibitors | 0.71% of 290,000 active | purified Giardia FBPA | AID 2451, 2010; note: potency is the fitted concentration of half-maximal effect; nearly all actives have a fitted effect of over 55% in size
# Target sequence (A8B2U2 whole entry, looked up): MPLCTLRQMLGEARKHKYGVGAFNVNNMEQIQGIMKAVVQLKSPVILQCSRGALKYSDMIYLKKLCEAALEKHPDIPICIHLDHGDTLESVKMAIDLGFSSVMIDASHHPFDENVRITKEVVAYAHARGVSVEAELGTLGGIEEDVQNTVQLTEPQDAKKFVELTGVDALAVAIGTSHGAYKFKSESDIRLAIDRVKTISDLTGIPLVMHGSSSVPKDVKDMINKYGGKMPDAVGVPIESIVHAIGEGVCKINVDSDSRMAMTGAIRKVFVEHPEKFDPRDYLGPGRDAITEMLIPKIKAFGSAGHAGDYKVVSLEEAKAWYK
#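 40 nM FBPA preincubated 10 min at RT with compound (up to 57.5 uM final), then substrate plus GAPDH/TPI/NAD/arsenate coupling and diaphorase/resazurin added. Fluorescence read after 20 min at RT, 525/598 nm.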
# * hit, by the source's call; ? = inconclusive; · = no result given; [ ] = dose if it differs, or a comment. Most compounds without a hit are left out; they make up all but 8.3% or so of the library. Unless noted, calls come from the whole dose curve; as a rule, active = well fitted curve in the direction sought with a large enough effect; inconclusive = small, poorly fitted or top-dose-only effect, or another doubt; inactive = no such curve, though single readings can be large; an effect the other way counts as inactive or inconclusive. % is set by controls: 0 for no effect and ±100 for the full control effect.
SMILES,HCV inhibitor,FMDV inh,LASV entry inh,HCMV antiviral,Marburg entry inh,FBPA Giardia inh
O=[N+]([O-])c1cc(-n2cnnn2)ccc1N1CCC(Cc2ccccc2)CC1,?,?,-26.0%,-103.2*,?,-5.9%
Clc1ccccc1C(c1ccccc1)(c1ccccc1)n1ccnc1,?,?,6.51µM*,-69.7*,15.8µM*,-2.3%
FC(F)Oc1ccc(NC(=S)NC2CCSc3ccccc32)cc1 (centres undefined),-18.5%,0.0%,-23.2%,-82.3*,-28.6%,·
CCOC(=O)Cc1csc(NC(=O)c2ccc(N3CCOCC3)cc2[N+](=O)[O-])n1,11.2µM*,17.8µM*,·,18.2,·,·
Nc1n[nH]c(-c2ccccc2[N+](=O)[O-])n1,26.3%,-2.9%,17.7%,-95.8*,?,0.3%
O=S1(=O)CCOC[C@H](c2ccccc2)N1Cc1ccccc1,-8.8%,1.6%,·,21.3,·,-3.2%
CCN(CC)S(=O)(=O)c1ccc2nc(NC(=O)c3cccnc3)sc2c1,·,-9.5%,6.3%[46.1 µM],8.4,·,·
CCOC(=O)c1cccc(NC(=O)CC2C(=O)N(c3ccc(Cl)cc3)C(=O)N2C2CCCC2)c1 (centres undefined),·,-22.9%,-23.6%[46.1 µM],-30.5,·,·
CCCCn1c(CCl)nc2cc(S(=O)(=O)N3CCOCC3)ccc21,?,31.6µM*,0.5%,-22.9,-21.7%,·
CCOc1ccc(NC(=O)N2CC=C(c3c[nH]c4ccccc34)CC2)cc1,·,-19.0%,-25.9%[46.1 µM],0.0,·,·
CO[C@@H]1/C=C\CC(=O)N[C@@H](C)C(=O)OC[C@@H](OC)[C@H](C)/C=C\CC(=O)OC[C@H]1C,·,·,·,·,·,-0.5%[12.9 µM]
CCOc1ccc(-c2cc(NC(=O)c3ccccc3)c(C(=O)OC)s2)cc1,·,-7.7%,?,2.0,0.9%[46.1 µM],·
CCn1cc(S(=O)(=O)NC2CCCCC2)cn1,7.6%,10.1%,?,-60.3*,-24.1%[46.1 µM],·
CCOc1ccc(C(=O)NC(=S)NCc2cccnc2)cc1,17.0%,-9.9%,6.6%,-15.8,?,0.1%
O=C(c1ccc2nc[nH]c2c1)N1CCN(c2cccc(C(F)(F)F)c2)CC1,?,-23.4%,?,28.1,-0.4%,·
CC(C)C[C@H](NC(=O)c1[nH]cnc1C(=O)Nc1ccccc1)C(=O)OC(C)(C)C,-3.4%,0.0%,·,-102.4*,·,?
CCOC(=O)c1ccc(NC(=O)C2C3C=CC(C3)C2C(=O)O)cc1 (centres undefined),3.0%,4.5%,17.8%,35.5,?,7.3%
Cc1cc(=O)c2c(O)c3c(O)cc(=O)c4c3c3c(cc(O)c1c23)C(C)(C)C=4O,·,?,·,·,·,-2.6%
O=c1c2cc(F)ccc2sn1-c1ccccc1,?,-1.4%,·,-30.4,·,·
Cc1cc(=O)n2nc(N(C)CC(=O)NCc3cccc(Br)c3)sc2n1,·,-19.7%,-1.0%[46.1 µM],11.4,17.3%[46.1 µM],·
CCOC(=O)NCc1ccccc1,2.82µM*,-13.1%,·,·,·,3.5%
O=C(NC[C@H]1CCCO1)c1cccc2c1C(=O)c1ccc(-c3ccc(F)cc3OCc3ccccc3)cc1S2(=O)=O,10µM*,?,·,-34.1,·,·
COc1ccc(NC(=O)COc2ccccc2C(=O)NCC(c2ccccc2)N(C)C)cc1Cl (centres undefined),?,-19.2%,11.2µM*,5.5,?,-1.3%
CC(C)c1ccc(C(=O)Nc2cccc3cccnc23)cc1,·,23.5%,9.9%[46.1 µM],76.7,32.2%[46.1 µM],·
Cc1noc(C)c1S(=O)(=O)N1CCN(c2ccc([N+](=O)[O-])cc2)CC1,-5.0%,-13.7%,·,-12.6,·,·
SMILES,HCV inhibitor,FMDV inh,LASV entry inh,HCMV antiviral,Marburg entry inh,FBPA Giardia inh
CC(C)=CC(=O)Oc1ccc(C(=O)N(C)c2ccccc2I)cc1,·,·,·,·,·,5.0%
COC(=O)C(C(=O)OC)[C@H]1c2ccccc2[C@@H]2C(=C[C@@H](C)[C@H]3C(=O)N(c4ccccc4)C(=O)[C@H]32)N1C(=O)OC,·,·,·,·,25.3%[14.2 µM],·
CC(=O)N1CCc2c(sc3c2c(=O)n(CCc2ccccc2)c(=O)n3Cc2ccc(Cl)cc2)C1,·,?,·,-106.2*,?,·
Cc1cccc(NNC(=S)Nc2ccccc2)c1,·,89.1%,·,20.9,·,·
O=c1c2ccccc2sn1-c1cccc(Cl)c1,·,1.7%,·,-28.4,·,·
CC(C)CN1CC[C@@]2(CCCN(C(=O)c3cc(C(F)(F)F)cc(C(F)(F)F)c3)C2)C1,·,-12.4%,·,·,·,-5.3%
COc1ccc(N2CSC3=C(C#N)C(c4cccs4)CC(=O)N3C2)cc1 (centres undefined),15.8%,2.9%,-3.2%,41.6,3.5%,0.5µM*
CC(C)c1c(C(=O)N/N=C/c2ccncc2)nnn1-c1nonc1N,?,-29.0%,·,-0.4,·,12.0%
COc1ccc(NC(=O)c2cc(-c3ccccn3)nc3c(C)cc(C)cc23)c(C)c1,?,-10.8%,6.9%,-22.6,-2.6%,-9.8%
CC(=O)c1c(C)[nH]c(C(=O)Nc2cccc(C)n2)c1C,-19.3%,-12.1%,·,136.6,·,·
Cc1ccccc1CNC(=O)c1ccc2c(c1)N(Cc1ccccc1)CCS2,·,16.4%,·,-33.5,8.91µM*,·
O=C(Nc1ccccc1C(F)(F)F)N1CCC2(CC1)Oc1ccccc1C(=O)N2Cc1ccccc1F,·,-18.4%,·,-73.6*,?,·
O=[N+]([O-])c1ccc(S(=O)Cc2ccccc2)c([N+](=O)[O-])c1 (centres undefined),?,14.1µM*,11.2µM*,-96.9*,?,·
CC(=O)c1ccc(OCC(O)CN(C)CCOc2ccc(Br)cc2)cc1 (centres undefined),-27.5%,?,?,-16.4,8.91µM*,7.7%
O=C(NNc1ccccc1Br)C(O)(c1cccc(C(F)(F)F)c1)c1cccc(C(F)(F)F)c1,?,35.5µM*,?,-99.3*,?,-8.7%
CC(NC(=O)c1ccc([N+](=O)[O-])cc1Cl)C1CC2CCC1C2 (centres undefined),5.4%,4.2%,-7.2%,96.3,8.6%[46.1 µM],0.5%
C/C(=N\NC(=O)CN(c1ccccc1)S(=O)(=O)c1ccccc1[N+](=O)[O-])C(C)(C)C,3.8%,1.1%,8.5%,-62.9*,?,-1.3%
Cc1ccc(C)c(N(C(=O)Cn2nnc3ccccc32)C(C(=O)NC(C)(C)C)c2ccsc2)c1 (centres undefined),?,·,-2.3%,-77.7*,2.1%,2.5%
Cc1cc(C(=O)NC2CC(C)(C)Cc3c2cnn3-c2ccccc2)n(C)n1 (centres undefined),-15.0%,?,-2.0%,-18.1,?,·
N#CC(C#N)[C@@H](c1ccsc1)c1c(-c2ccccc2)[nH][nH]c1=O,·,·,·,·,2.1%,·
O=C(Nc1ccccc1F)N1CC(=O)N2[C@H](CO)[C@H](c3ccc(Br)cc3)[C@@H]2C1,·,·,·,18.0,·,·
Cc1cc(Cl)ccc1OCC(=O)Nc1c(C(=O)c2ccccc2)oc2ccccc12,·,-10.9%,2.4%[46.1 µM],-18.3,-2.0%[46.1 µM],·

# Source: PubChem BioAssay (National Center for Advancing Translational Sciences (NCATS))
